Only some compounds are listed: those with a hit (about 1.8% of all), similar ones and a draw of the others.
PTHR1 agonist = activates the human parathyroid hormone receptor PTHR1; Q03431; HEK293 GP2 PTHR1 cells, GloSensor cAMP luminescence, 1 h; Potency, µM (top dose mostly 115 µM), hits mostly activators; actives 0.075% (n = 410,000); AID 743266; also: nearly all actives have a fitted effect of over 55% in size
Target sequence (Q03431 whole entry, looked up): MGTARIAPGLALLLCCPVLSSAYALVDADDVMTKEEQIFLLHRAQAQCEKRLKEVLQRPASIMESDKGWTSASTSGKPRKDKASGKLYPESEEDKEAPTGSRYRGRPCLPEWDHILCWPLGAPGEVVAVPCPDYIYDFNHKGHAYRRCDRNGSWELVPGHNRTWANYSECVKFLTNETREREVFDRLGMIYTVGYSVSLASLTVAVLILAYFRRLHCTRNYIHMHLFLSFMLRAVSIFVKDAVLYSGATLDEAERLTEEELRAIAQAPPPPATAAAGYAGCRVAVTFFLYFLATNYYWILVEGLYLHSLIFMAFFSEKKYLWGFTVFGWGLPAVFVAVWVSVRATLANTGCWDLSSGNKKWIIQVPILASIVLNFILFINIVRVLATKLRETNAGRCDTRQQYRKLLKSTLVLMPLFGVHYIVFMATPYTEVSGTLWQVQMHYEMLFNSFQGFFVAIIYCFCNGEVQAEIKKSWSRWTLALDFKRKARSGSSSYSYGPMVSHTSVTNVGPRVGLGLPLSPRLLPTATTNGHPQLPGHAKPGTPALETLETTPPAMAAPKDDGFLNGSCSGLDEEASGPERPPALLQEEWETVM
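HEK-293-derived GP2 cells expressing PTHR1 and a GloSensor cAMP reporter, 3,000/well, plated overnight, given luciferin plus IBMX (each 0.5 mM as added) for 1 h at 37 °C, then compound for 1 h at 37 °C. Luminescence was read after 15 min at room temperature.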
TSHR antag = blocks TSH signaling through the human TSH receptor | P16473 | TSHR-expressing cells, TSH-stimulated cAMP HTRF, 2 h; active compounds read low | activity change, negative = inhibition, % at 11.5 µM | actives 0.2% (n = 330,000) | AID 504810;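 active = activity change below a set negative limit, meaning inhibition stronger than a set level, cut at about -70% in these data; inconclusive = activity change between two set negative limits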
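Antagonism was scored as loss of TSH-driven cAMP in TSHR cells, stimulated with 4nM TSH (EC80) for 2 hours at 37 deg C and detected by homogeneous HTRF competition immunoassay.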
HEK293 tox = cytotoxic in the GLP-1 receptor inverse agonist counter-screen | HEK293 cAMP-luciferase reporter cells, luminescence, 24 h | Potency, µM (highest dose often 38.3 µM), usual class: inhibitors | actives 0.13% (n = 410,000);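 also: loss of luciferase light is scored as toxicity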
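1536-well qHTS counterscreen of the MLSMR; 200 cells/uL, 12 h pre-incubation, 23 nL cpd, 24 h at 37 deg C 5% CO2, luciferase detection reagent, 12 min RT, luminescence. Inhibition = undesired.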
GLP1R inv ag = GLP-1 receptor (human) inverse agonism | actives 1.6% (n = 410,000) | AID 624417 | P43220 | HEK293 GLP-1R CRE-luciferase, luminescence, 24 h; GLP-1R form is constitutively active | Potency, µM (doses to about 38.3 µM), hits mostly inhibitors; also: nearly all actives have a fitted effect of over 55% in size
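Assay principle: reduced luminescence from a cAMP-responsive reporter in HEK293 cells co-expressing a constitutively active GLP-1R. Conditions: 24 hr compound incubation, 37 deg C, 5% CO2.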
GLP-1R agonist = agonists of human GLP-1 receptor. P43220. HEK293 GLP-1R CRE-luciferase, luminescence, 4-6 h; cells express a hypersensitive GLP-1R form. Potency, µM (top dose mostly 45.6 µM), most hits filed as activators. actives 0.007% (n = 380,000). AID 624172
Large screens that a line does not name were inactive. Unless noted, calls follow the shape of the dose curve; as a rule, active = well fitted curve in the direction sought with a large enough effect; inconclusive = small, poorly fitted or top-dose-only effect, or another doubt; inactive = no such curve, though single readings can be large; an effect the other way counts as inactive or inconclusive.

Cc1ccc(NC(=O)C(NC2CCCc3ccccc32)c2ccccc2)cc1Cl (centres undefined)	GLP1R inv ag inconclusive
Cc1ccc(CSc2cn(CC(=O)N3CCCC3)c3ccccc23)cc1	GLP1R inv ag inconclusive (no result: TSHR antag, GLP-1R agonist)
C/C(=N\NC(=O)CN(c1ccccc1)S(C)(=O)=O)c1ccccc1O	GLP1R inv ag 5µM
CCOC(=O)c1[nH]c(C)c(CCC(=O)Nc2cccc(C(F)(F)F)c2)c1C	GLP1R inv ag inconclusive (no result: TSHR antag, GLP-1R agonist)
Cc1ccc(CNCc2c(C(=O)O)n(Cc3ccc(C)cc3)c3cc(C)ccc23)cc1	HEK293 tox inconclusive, GLP1R inv ag inconclusive (no result: TSHR antag)
CCCc1cc(C(=O)N(C2CCCCC2)C2CCCCC2)no1	GLP1R inv ag 8.9µM
CCOc1cc(CNc2ccc(N(C)C)cc2)cc(Br)c1OCC(=O)NC(C)(C)C	TSHR antag -76, HEK293 tox inconclusive
C=CCN(c1ccccc1)S(=O)(=O)c1ccc2c(c1)NC(=O)C(C)S2 (centres undefined)	GLP1R inv ag 7.1µM
O=c1c2ccccc2nc(SCCN2CCOCC2)n1CCc1ccccc1	GLP1R inv ag 10µM
Oc1c(Br)cc(Br)cc1/C=N/NC(=S)N[C@H]1CC2C=CC1C2 (some centres undefined)	GLP1R inv ag 3.5µM
O=C(Cc1cccs1)Nc1ccc(-c2nc3ccccc3[nH]2)cc1	GLP1R inv ag 4.5µM
CC[C@H](C)[C@H](NC(=O)[C@H](CO)NC(=O)[C@H](CC(N)=O)NC(=O)[C@H](CC(C)C)NC(=O)[C@H](Cc1ccc(O)cc1)NC(=O)[C@H](CCCCN)NC(=O)[C@H](CCCCN)NC(=O)[C@@H](NC(=O)[C@H](C)NC(=O)[C@H](CCSC)NC(=O)[C@H](CCC(N)=O)NC(=O)[C@H](CCCCN)NC(=O)[C@H](CCCNC(=N)N)NC(=O)[C@H](CC(C)C)NC(=O)[C@H](CCCNC(=N)N)NC(=O)[C@@H](NC(=O)[C@H](Cc1ccc(O)cc1)NC(=O)[C@H](CC(N)=O)NC(=O)[C@H](CC(=O)O)NC(=O)[C@@H](NC(=O)[C@H](Cc1ccccc1)NC(=O)[C@@H](NC(=O)[C@H](C)NC(=O)[C@H](CC(=O)O)NC(=O)[C@H](CO)NC(=O)[C@@H](N)Cc1c[nH]cn1)C(C)C)[C@@H](C)O)[C@@H](C)O)C(C)C)C(=O)N[C@@H](CC(C)C)C(=O)N[C@@H](CC(N)=O)C(=O)O	none (no result: PTHR1 agonist, TSHR antag, HEK293 tox, GLP1R inv ag)
COc1ccc(NC(=O)CCCSc2nc(-c3ccco3)cc(C(F)(F)F)n2)cc1	GLP1R inv ag inconclusive (no result: TSHR antag, GLP-1R agonist)
Cc1ccc(NS(=O)(=O)c2cc3[nH]c(=O)c(=O)[nH]c3cc2C)cc1N(C)C	none (no result: TSHR antag, GLP-1R agonist)
COc1ccc(CNC(=O)C2CCN(C(=O)c3csc(Nc4ccc(C)cc4)n3)CC2)cc1	GLP1R inv ag 7.9µM
COc1ccc(Cn2cc(S(=O)(=O)c3ccc(Cl)cc3)c(=O)c3cc4c(cc32)OCO4)cc1	none (no result: TSHR antag, GLP-1R agonist)
CCN(CC)C(=O)C1CCN(S(=O)(=O)c2c(C)noc2/C=C/c2cccc(OC)c2)CC1	none (no result: TSHR antag, GLP-1R agonist)
Cc1ccc(NS(=O)(=O)c2ccc3nc(-c4ccccc4)[nH]c3c2)cc1Cl	GLP1R inv ag 10µM (no result: TSHR antag)
COc1ccccc1CN1CCC(CNS(=O)(=O)c2cc(-c3cc(C)no3)ccc2OC)CC1	GLP1R inv ag 11µM
CCN(CC)C(=O)C1CCN(S(=O)(=O)c2c(C)noc2/C=C/c2cccc(C)c2)CC1	GLP1R inv ag 10µM
Cc1ccc(NC(NC(=O)c2cccs2)C(Cl)(Cl)Cl)cc1C (centres undefined)	GLP1R inv ag 13µM (no result: TSHR antag)
COc1ccc(N(Cc2ccccc2)C(=O)c2nc(SC)ncc2Cl)cc1	GLP1R inv ag 11µM (no result: TSHR antag, GLP-1R agonist)
COc1cc(OC)nc(-n2ncc(Br)c(Br)c2=O)n1	HEK293 tox 3.2µM, GLP1R inv ag inconclusive
CCC(=O)N(CCC1(C(C)C)CCOC(C)(C)C1)C(C)c1cccs1 (centres undefined)	GLP1R inv ag inconclusive
CCOc1cc(/C=C2\CN(CC)C/C(=C\c3ccc(O)c(OCC)c3)C2=O)ccc1O	GLP1R inv ag 10µM
COc1ccc(OC)c(NC(=O)NNC(=O)CCCOc2ccc(Cl)cc2C)c1	GLP1R inv ag 10µM
O=C1NN(c2ccccc2)C(=O)C1=Cc1ccccc1	HEK293 tox inconclusive, GLP1R inv ag 4µM (no result: TSHR antag)
O=C(COC(=O)c1ccc2[nH]c3c(c2c1)CCCC3)Nc1ccccc1Cl	none
O=C(c1ccccc1)C(CN1CCCCC1)c1ccccc1 (centres undefined)	HEK293 tox inconclusive, GLP1R inv ag 2.8µM (no result: TSHR antag)
O=C1NN(c2ccccc2)C(=O)/C1=C\c1ccccc1	GLP1R inv ag inconclusive
CN1CCC(N(Cc2cccs2)c2ccccc2)CC1	none (no result: PTHR1 agonist, TSHR antag, HEK293 tox, GLP1R inv ag)
CN(C)CCN(C(=O)c1ccc(S(=O)(=O)N2CCCC2)cc1)c1nc2ccc(Br)cc2s1	GLP1R inv ag 5.6µM
COc1cccc(/C=C2\SC(=S)N(CCC(=O)NCCc3ccc(O)cc3)C2=O)c1	HEK293 tox inconclusive, GLP1R inv ag 4µM
CCC(=O)N1CCc2cc(Br)cc(S(=O)(=O)CCC(=O)NCc3cccc(OC)c3)c21	none (no result: TSHR antag, GLP-1R agonist)
CCOC(=O)C1CCCCN1Cc1cccc(OCc2ccccc2)c1 (centres undefined)	GLP1R inv ag 10µM
Cn1nnnc1SCC(=O)c1cccs1	none
Fc1cccc(-c2cc3nc(-c4ccccc4)cc(N4CCC5(CC4)OCCO5)n3n2)c1	GLP1R inv ag inconclusive
Cc1nn(Cc2nc(-c3cccs3)no2)c(C)c1Br	TSHR antag -72, GLP1R inv ag inconclusive
O=C(Nc1ccc(F)cc1F)C(Cc1ccccc1)N1Cc2ccccc2C1=O (centres undefined)	GLP1R inv ag inconclusive (no result: TSHR antag, GLP-1R agonist)
COc1ccc(-n2c(-c3ccccc3F)nc3c(cnn3-c3ccc(C)cc3)c2=O)cc1	GLP1R inv ag 7.1µM (no result: TSHR antag, GLP-1R agonist)
CN(Cc1ccccc1Cl)C(=O)c1cc2ccccc2o1	TSHR antag -102, GLP1R inv ag inconclusive
CN(C)CC(C(=O)c1ccccc1)c1ccccc1 (centres undefined)	HEK293 tox 8.9µM
COc1ccccc1NC(=O)C1(c2ccccc2)CCCC1	GLP1R inv ag 4µM
CCC(=O)NC(Nc1sc2c(c1C(=O)OC)CCC2)C(Cl)(Cl)Cl (centres undefined)	TSHR antag -72
Cc1cccc(N2CCN(C(=O)CCNS(=O)(=O)c3ccc4c(c3)CCN4C(=O)C3CC3)CC2C)c1 (centres undefined)	none (no result: TSHR antag)
CCOC(=O)N1CCN(Cc2nc(-c3cccs3)no2)CC1	none
Nc1nc(N)c2cc(Sc3ccc(Cl)cc3)ccc2n1	HEK293 tox inconclusive, GLP1R inv ag inconclusive (no result: TSHR antag)
C[C@@H]1CCCCO[C@H](CN(C)Cc2ccc3c(c2)OCO3)[C@H](C)CN([C@@H](C)CO)C(=O)c2cc(NC(=O)c3ccccc3)ccc2O1	GLP1R inv ag inconclusive (no result: TSHR antag)
CC(=O)Nc1ccc(S(=O)(=O)Nc2cc(C)on2)cc1	none (no result: PTHR1 agonist, TSHR antag, HEK293 tox, GLP1R inv ag)
CCn1c2ccccc2c2cc(NC(=O)CN3CCCC3)ccc21	GLP1R inv ag inconclusive
S=C(Nc1ccc(Cl)cc1)NC1CC2CCCC(C1)N2C1CC1 (centres undefined)	GLP1R inv ag inconclusive
Cc1ccc(Cc2nc3ccccc3nc2SCC(=O)N2CCCCC2C)cc1 (centres undefined)	GLP1R inv ag 10µM (no result: TSHR antag)
